Measured values as given in PubChem BioAssay (EPA / NIEHS).
Records with an inconclusive call do not appear. Active and inactive are the calls of the source. Rule for the calls, unless noted: active = hit-call score of the fitted dose curve at least 0.9, where 1 is the maximum; inactive = score below 0.9.

How the values were obtained:
[1] = ATG_TCF_b_cat_CIS: Attagene CIS-FACTORIAL HepG2 Assay for human T-Cell-Factor with beta-catenin (TCF/b-cat) (AID 2282965); details: HepG2 TCF/beta-catenin cis-reporter transcription, actives raise or lower the signal
In short: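 In this cis-format system, transfected HepG2 cells report endogenous transcription factor activity. Readout after 24 h exposure is reporter transcript abundance from RT-PCR and capillary electrophoresis, analysed for gain or loss of signal versus DMSO.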

[2] = ATG_TAL_CIS: Attagene CIS-FACTORIAL HepG2 Assay for human TAL Basal Promoter (AID 2282966); details: HepG2 Attagene cis-factorial TAL promoter reporter; actives raise or lower the signal;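 note: background control endpoint measuring basal TAL promoter reporter mRNA not a specific factor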
In short: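 In this cell-based multiplex, HepG2 liver cells bearing cis-promoter reporter constructs are dosed for 24 hours. Total RNA is reverse-transcribed and amplified, labelled fragments are sized by capillary electrophoresis, and signal changes are fitted bidirectionally versus DMSO.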

[3] = ATG_TGFb_CIS: Attagene CIS-FACTORIAL HepG2 Assay for human Transforming Growth Factor (TGF) (AID 2282967); details: HepG2 Attagene CIS TGFb reporter, mRNA transcription; actives raise or lower the signal
In short: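 HepG2 cells transiently transfected with cis-promoter-driven multiple reporter units measure endogenous TF activity; reporter mRNA quantified at 24 h by RT-PCR, FAM labeling, HpaI digestion and capillary electrophoresis. Bidirectional fit vs DMSO.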

[4] = target: X-box-binding protein 1 (Homo sapiens) (UniProt P17861); experiment: ATG_Xbp1_CIS: Attagene CIS-FACTORIAL HepG2 Assay for human X-box Binding Protein 1 (XBP1) (AID 2282972); details: HepG2 XBP1 cis-element reporter, Attagene multiplex; actives raise or lower the signal
Chain of X-box-binding protein 1 (Homo sapiens) (P17861 whole entry, looked up): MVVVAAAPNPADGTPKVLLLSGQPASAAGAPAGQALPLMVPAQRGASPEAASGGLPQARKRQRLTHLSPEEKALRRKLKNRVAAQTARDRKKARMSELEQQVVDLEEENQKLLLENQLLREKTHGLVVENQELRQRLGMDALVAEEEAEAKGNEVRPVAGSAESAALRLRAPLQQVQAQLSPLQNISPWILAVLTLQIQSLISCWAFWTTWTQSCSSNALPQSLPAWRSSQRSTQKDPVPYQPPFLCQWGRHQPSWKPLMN
In short: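 HepG2 cells transiently transfected with cis-regulated multiple reporter transcription units; endogenous transcription factor activity measured 24 hours after chemical dosing. Reporter mRNA quantified by RT-PCR, 6-FAM primer extension, HpaI digestion and capillary electrophoresis; bidirectional fitting versus DMSO.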

[5] = ATG_GAL4_TRANS: Attagene TRANS-FACTORIAL HepG2 Assay for GAL4 (Internal Marker) (AID 2282976; active = hit-call score of the fitted dose curve at least 0.9, where 1 is the maximum); details: HepG2 Attagene TRANS GAL4 internal marker reporter
In short: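 RT-PCR/capillary electrophoresis readout of reporter mRNA. HepG2, transient MRTU transfection (GAL4-UAS reporters), 24 h compound exposure. Background-control endpoint, positive direction vs DMSO baseline.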

[6] = target: Glucocorticoid receptor (Homo sapiens) (UniProt P04150); experiment: ATG_GR_TRANS: Attagene TRANS-FACTORIAL HepG2 Assay for human Glucocorticoid Receptor (GR) (AID 2282978; active = hit-call score of the fitted dose curve at least 0.9, where 1 is the maximum;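 note: activators score as hits since higher reporter transcript over DMSO is fitted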); details: HepG2 Attagene TRANS GR reporter, mRNA transcription
Chain of Glucocorticoid receptor (Homo sapiens) (P04150 whole entry, looked up): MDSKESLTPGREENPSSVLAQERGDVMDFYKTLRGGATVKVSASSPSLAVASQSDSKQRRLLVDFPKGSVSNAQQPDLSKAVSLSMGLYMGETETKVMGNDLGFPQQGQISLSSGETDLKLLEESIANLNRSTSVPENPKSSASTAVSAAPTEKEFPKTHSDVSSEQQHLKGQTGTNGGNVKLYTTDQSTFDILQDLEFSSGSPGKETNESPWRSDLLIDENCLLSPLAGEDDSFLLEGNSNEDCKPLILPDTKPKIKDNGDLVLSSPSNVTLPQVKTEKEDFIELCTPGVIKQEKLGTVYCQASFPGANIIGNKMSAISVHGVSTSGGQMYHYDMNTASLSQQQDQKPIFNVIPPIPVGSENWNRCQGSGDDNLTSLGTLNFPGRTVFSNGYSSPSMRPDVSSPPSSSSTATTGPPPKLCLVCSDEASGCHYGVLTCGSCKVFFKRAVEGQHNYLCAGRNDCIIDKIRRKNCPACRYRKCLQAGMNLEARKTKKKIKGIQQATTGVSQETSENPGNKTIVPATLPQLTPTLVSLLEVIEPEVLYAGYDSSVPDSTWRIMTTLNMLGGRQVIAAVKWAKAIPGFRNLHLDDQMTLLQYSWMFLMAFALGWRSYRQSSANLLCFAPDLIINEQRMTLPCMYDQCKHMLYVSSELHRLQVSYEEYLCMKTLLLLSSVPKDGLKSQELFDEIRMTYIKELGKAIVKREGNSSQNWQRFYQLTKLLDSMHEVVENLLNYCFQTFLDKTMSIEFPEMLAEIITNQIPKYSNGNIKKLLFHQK
In short: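 After 24 h incubation with test chemical, transfected HepG2 cells were lysed for RNA; reporter cDNA was amplified, FAM-labelled, HpaI-digested and sized on a capillary analyser. Signal gain relative to DMSO was scored.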

[7] = target: Bile acid receptor (Homo sapiens) (UniProt Q96RI1); experiment: ATG_FXR_TRANS: Attagene TRANS-FACTORIAL HepG2 Assay for Farnesoid X Receptor (FXR) (AID 2282979; active = hit-call score of the fitted dose curve at least 0.9, where 1 is the maximum;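 note: hits raise reporter mRNA above DMSO so AC50 marks FXR activation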); details: HepG2 Attagene TRANS FXR-GAL4 reporter transcription
Chain of Bile acid receptor (Homo sapiens) (Q96RI1 whole entry, looked up, the tested form may be a part): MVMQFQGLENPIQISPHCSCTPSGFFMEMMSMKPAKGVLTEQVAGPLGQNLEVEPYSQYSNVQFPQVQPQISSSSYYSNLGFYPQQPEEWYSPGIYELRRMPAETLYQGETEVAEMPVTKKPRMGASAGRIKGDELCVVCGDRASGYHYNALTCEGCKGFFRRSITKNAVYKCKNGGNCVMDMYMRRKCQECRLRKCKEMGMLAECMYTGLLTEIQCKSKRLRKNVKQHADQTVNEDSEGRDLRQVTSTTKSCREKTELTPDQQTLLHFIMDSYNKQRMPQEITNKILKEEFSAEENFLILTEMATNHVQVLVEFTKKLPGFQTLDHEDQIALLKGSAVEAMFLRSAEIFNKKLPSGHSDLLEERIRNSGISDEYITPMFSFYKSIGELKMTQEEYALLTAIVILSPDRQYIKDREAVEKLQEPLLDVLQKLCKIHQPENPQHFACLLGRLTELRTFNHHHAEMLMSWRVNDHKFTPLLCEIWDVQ
In short: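 Read-out: fluorescent reporter transcripts quantified by capillary electrophoresis after RT-PCR of total RNA. Source cells were HepG2 transiently carrying chimeric NR-GAL4 plus GAL4-UAS reporter units, dosed 24 h. Activity fitted upward relative to DMSO baseline.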

[8] = ATG_M_06_TRANS: Attagene TRANS-FACTORIAL HepG2 Assay for M06 Transcription Factor (Internal Marker) (AID 2282983; active = hit-call score of the fitted dose curve at least 0.9, where 1 is the maximum;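 for AC50: potency for rise in reporter mRNA above DMSO baseline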;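 for outcome: reporter transcript level by RT-PCR then capillary electrophoresis fluorescence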); details: HepG2 Attagene TRANS M06 internal marker reporter
In short: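 After a 24 h chemical treatment of transfected HepG2, RNA underwent DNase I treatment, reverse transcription and reporter-specific PCR; labelled, HpaI-digested products were sized by capillary electrophoresis. Signal increase relative to DMSO defined activity.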

[9] = ATG_VDRE_CIS: Attagene CIS-FACTORIAL HepG2 Assay for human Vitamin D Receptor Element (VDRE) (AID 2282968); details: HepG2 VDRE cis-reporter transcription, actives raise or lower the signal
In short: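 HepG2 cells transiently transfected with cis-element reporter units, dosed 24 h; reporter mRNA measured by RT-PCR, 6-FAM labeling, HpaI digestion and capillary electrophoresis. Activity fitted bidirectionally against DMSO baseline.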

[10] = target: Androgen receptor (Homo sapiens) (UniProt P10275); experiment: ATG_AR_TRANS: Attagene TRANS-FACTORIAL HepG2 Assay for human Androgen Receptor (AR) (AID 2282973; active = hit-call score of the fitted dose curve at least 0.9, where 1 is the maximum); details: HepG2 Attagene TRANS-FACTORIAL AR reporter transcription
Chain of Androgen receptor (Homo sapiens) (P10275 whole entry, looked up, the tested form may be a part): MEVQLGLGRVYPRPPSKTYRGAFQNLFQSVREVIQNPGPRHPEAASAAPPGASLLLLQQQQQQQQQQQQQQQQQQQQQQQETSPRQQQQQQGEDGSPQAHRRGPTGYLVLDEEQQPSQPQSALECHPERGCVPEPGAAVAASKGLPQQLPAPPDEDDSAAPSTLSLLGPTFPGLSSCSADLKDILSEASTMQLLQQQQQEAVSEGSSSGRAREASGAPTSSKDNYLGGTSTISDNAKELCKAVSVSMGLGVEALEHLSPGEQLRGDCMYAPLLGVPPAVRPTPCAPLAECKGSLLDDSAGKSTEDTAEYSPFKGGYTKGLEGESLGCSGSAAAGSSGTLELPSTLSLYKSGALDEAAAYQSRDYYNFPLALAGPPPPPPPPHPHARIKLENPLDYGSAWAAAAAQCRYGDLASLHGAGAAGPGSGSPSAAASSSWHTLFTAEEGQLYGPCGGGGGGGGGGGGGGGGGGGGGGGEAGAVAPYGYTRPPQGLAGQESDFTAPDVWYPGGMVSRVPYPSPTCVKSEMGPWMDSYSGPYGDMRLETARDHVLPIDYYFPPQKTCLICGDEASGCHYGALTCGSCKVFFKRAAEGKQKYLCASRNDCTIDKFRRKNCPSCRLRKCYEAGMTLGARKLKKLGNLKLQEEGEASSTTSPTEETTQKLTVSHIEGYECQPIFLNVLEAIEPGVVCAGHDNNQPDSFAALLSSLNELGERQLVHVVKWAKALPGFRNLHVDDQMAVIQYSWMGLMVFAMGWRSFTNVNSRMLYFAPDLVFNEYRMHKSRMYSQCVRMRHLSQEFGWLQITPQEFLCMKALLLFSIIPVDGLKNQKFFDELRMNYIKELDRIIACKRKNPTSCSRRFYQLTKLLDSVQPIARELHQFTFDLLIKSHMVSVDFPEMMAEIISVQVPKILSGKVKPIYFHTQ
In short: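 Readout is reporter transcript abundance, quantified by fluorescent RT-PCR products separated on capillary electrophoresis. Human HepG2 liver cells carried transiently transfected NR-Gal4 chimera plus GAL4-UAS reporter constructs and were dosed for 24 h; activity scored upward versus DMSO.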

[11] = target: Hepatocyte nuclear factor 4-alpha (Homo sapiens) (UniProt P41235); experiment: ATG_HNF4a_TRANS: Attagene TRANS-FACTORIAL HepG2 Assay for human Hepatocyte Nuclear Factor 4 alpha (HNF4a) (AID 2282982; active = hit-call score of the fitted dose curve at least 0.9, where 1 is the maximum); details: HepG2 HNF4a transactivation reporter, mRNA readout
Chain of Hepatocyte nuclear factor 4-alpha (Homo sapiens) (P41235 whole entry, looked up, the tested form may be a part): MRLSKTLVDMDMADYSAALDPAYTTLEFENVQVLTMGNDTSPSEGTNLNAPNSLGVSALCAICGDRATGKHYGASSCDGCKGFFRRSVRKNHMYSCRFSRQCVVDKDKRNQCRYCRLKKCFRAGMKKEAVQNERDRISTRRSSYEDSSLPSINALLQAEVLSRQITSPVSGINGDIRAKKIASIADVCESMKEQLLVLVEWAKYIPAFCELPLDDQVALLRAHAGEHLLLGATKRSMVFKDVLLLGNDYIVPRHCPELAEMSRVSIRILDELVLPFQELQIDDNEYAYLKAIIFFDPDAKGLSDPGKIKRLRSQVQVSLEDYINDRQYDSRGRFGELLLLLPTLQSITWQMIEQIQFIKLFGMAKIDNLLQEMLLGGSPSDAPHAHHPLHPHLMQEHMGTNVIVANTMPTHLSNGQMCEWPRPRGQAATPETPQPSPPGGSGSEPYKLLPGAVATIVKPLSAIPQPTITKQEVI
In short: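 HepG2 cells transiently transfected with multiplexed GAL4-UAS reporter units responsive to chimeric NR-GAL4 proteins; compound exposure 24 h. Reporter mRNA quantified by RT-PCR, 6-FAM labelling, HpaI digestion and capillary electrophoresis; gain of signal versus DMSO baseline.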

[12] = ATG_M_32_TRANS: Attagene TRANS-FACTORIAL HepG2 Assay for M32 Transcription Factor (Internal Marker) (AID 2282984; active = hit-call score of the fitted dose curve at least 0.9, where 1 is the maximum;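 note: transcript level of a background control reporter unit measured by RT-PCR and capillary electrophoresis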); details: HepG2 Attagene TRANS M32 internal marker reporter
In short: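 HepG2 cells transiently transfected with multiple GAL4-UAS reporter transcription units, dosed for 24 hours; reporter mRNA quantified by RT-PCR, 6-FAM primer extension, HpaI digestion and capillary electrophoresis. Gain-of-signal fitted versus DMSO baseline; internal background-control marker.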

[13] = target: Steroid hormone receptor ERR1 (Homo sapiens) (UniProt P11474); experiment: ATG_ERRa_TRANS: Attagene TRANS-FACTORIAL HepG2 Assay for human Estrogen-Related Receptor alpha (ERRa) (AID 2282971; active = hit-call score of the fitted dose curve at least 0.9, where 1 is the maximum); details: HepG2 Attagene TRANS reporter, ERRa transactivation
Chain of Steroid hormone receptor ERR1 (Homo sapiens) (P11474 whole entry, looked up, the tested form may be a part): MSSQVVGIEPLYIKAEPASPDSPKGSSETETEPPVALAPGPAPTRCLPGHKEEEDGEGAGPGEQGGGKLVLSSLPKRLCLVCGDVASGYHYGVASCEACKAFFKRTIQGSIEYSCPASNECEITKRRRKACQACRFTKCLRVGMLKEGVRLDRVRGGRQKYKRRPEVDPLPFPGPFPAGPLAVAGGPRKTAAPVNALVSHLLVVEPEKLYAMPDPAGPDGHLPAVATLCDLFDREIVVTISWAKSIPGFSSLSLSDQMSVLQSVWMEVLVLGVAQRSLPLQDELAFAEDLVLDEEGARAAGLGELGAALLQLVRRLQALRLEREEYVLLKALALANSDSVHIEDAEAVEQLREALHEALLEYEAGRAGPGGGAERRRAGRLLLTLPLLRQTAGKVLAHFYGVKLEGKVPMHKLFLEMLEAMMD
In short: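 Transfected HepG2, 24 h dosing, ERRa-Gal4 chimera driving GAL4-UAS reporter. Readout: reporter mRNA via RT-PCR plus capillary electrophoresis (fluorescence). Positive direction vs DMSO control.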

[14] = ATG_M_19_TRANS: Attagene TRANS-FACTORIAL HepG2 Assay for M19 Transcription Factor (Internal Marker) (AID 2282974; active = hit-call score of the fitted dose curve at least 0.9, where 1 is the maximum); details: HepG2 Attagene TRANS-FACTORIAL M19 internal marker reporter
In short: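 Transfected HepG2 (GAL4-UAS MRTUs), 24 h compound, TriZol RNA, DNase-treated RT, reporter PCR, FAM label, HpaI digest, CE fluorescence; gain vs DMSO.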

[15] = target: Estrogen-related receptor gamma (Homo sapiens) (UniProt P62508); experiment: ATG_ERRg_TRANS: Attagene TRANS-FACTORIAL HepG2 Assay for human Estrogen-Related Receptor gamma (ERRg) (AID 2282977; active = hit-call score of the fitted dose curve at least 0.9, where 1 is the maximum;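 note: hits increase reporter signal over DMSO so potencies reflect activators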); details: HepG2 Attagene TRANS reporter, ERRg transactivation
Chain of Estrogen-related receptor gamma (Homo sapiens) (P62508 whole entry, looked up, the tested form may be a part): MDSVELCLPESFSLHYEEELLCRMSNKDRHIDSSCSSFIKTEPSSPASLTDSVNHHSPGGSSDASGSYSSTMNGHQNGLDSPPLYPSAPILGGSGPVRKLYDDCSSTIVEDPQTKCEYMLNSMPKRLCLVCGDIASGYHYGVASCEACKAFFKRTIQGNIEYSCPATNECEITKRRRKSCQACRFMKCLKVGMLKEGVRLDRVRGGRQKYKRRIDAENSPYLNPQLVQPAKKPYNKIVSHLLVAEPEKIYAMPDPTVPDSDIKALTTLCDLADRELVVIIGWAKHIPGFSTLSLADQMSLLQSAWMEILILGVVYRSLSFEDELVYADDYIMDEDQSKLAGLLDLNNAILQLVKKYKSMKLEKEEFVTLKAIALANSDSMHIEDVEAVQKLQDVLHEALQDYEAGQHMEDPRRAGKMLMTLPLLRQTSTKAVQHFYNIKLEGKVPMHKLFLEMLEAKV
In short: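 Transient HepG2 transfectants, 24 h compound exposure, GAL4-UAS reporter mRNA by RT-PCR/6-FAM labelling/capillary electrophoresis; positive direction vs DMSO.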

[16] = target: Nuclear receptor subfamily 4 group A member 2 (Homo sapiens) (UniProt P43354); experiment: ATG_NURR1_TRANS: Attagene TRANS-FACTORIAL HepG2 Assay for human Nuclear Receptor Related Protein 1 (NURR1) (AID 2282985; active = hit-call score of the fitted dose curve at least 0.9, where 1 is the maximum); details: HepG2 Attagene TRANS reporter, mRNA readout
Chain of Nuclear receptor subfamily 4 group A member 2 (Homo sapiens) (P43354 whole entry, looked up, the tested form may be a part): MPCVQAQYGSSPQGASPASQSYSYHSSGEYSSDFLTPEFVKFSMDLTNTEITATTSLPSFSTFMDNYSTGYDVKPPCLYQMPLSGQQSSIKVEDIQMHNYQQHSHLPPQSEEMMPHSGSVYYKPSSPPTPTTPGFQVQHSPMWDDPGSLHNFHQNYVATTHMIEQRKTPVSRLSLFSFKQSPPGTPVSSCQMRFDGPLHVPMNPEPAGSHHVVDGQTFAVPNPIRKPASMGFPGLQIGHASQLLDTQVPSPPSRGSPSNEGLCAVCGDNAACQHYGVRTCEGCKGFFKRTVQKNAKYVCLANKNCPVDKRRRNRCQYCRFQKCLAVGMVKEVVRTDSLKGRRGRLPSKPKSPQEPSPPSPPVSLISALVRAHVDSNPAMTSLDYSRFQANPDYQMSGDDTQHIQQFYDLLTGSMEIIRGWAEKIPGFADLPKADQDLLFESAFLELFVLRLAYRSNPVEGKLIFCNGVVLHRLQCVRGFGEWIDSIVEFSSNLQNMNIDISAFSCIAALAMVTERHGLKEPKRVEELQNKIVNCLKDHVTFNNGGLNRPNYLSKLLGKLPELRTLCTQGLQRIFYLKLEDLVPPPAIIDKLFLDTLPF
In short: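 HepG2 cells transiently transfected with GAL4-UAS reporter units and chimeric NR-Gal4 constructs; chemical exposure 24 h. Reporter mRNA quantified by RT-PCR, fluorescent labelling and capillary electrophoresis; gain of signal fitted relative to DMSO baseline.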

[17] = target: Nuclear receptor subfamily 1 group I member 3 (Homo sapiens) (UniProt Q14994); experiment: ATG_CAR_TRANS: Attagene TRANS-FACTORIAL HepG2 Assay for human Constitutive Androstane Receptor (CAR) (AID 2282969; active = hit-call score of the fitted dose curve at least 0.9, where 1 is the maximum;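 note: activators raise reporter mRNA above DMSO so AC50 marks induction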); details: HepG2 Attagene TRANS-FACTORIAL CAR reporter
In short: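 HepG2 cells transiently transfected with multiplexed GAL4-UAS reporter units expressing chimeric NR-Gal4 proteins; compound exposure 24 h. Reporter mRNA measured by RT-PCR, 6-FAM labelling, HpaI digestion and capillary electrophoresis; gain-of-signal fitted against DMSO baseline.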

[18] = target: Estrogen receptor (Homo sapiens) (UniProt P03372); experiment: ATG_ERa_TRANS: Attagene TRANS-FACTORIAL HepG2 Assay for human Estrogen Receptor alpha (ERa) (AID 2282970; active = hit-call score of the fitted dose curve at least 0.9, where 1 is the maximum); details: HepG2 Attagene TRANS ERa GAL4 reporter, mRNA
Chain of Estrogen receptor (Homo sapiens) (P03372 whole entry, looked up, the tested form may be a part): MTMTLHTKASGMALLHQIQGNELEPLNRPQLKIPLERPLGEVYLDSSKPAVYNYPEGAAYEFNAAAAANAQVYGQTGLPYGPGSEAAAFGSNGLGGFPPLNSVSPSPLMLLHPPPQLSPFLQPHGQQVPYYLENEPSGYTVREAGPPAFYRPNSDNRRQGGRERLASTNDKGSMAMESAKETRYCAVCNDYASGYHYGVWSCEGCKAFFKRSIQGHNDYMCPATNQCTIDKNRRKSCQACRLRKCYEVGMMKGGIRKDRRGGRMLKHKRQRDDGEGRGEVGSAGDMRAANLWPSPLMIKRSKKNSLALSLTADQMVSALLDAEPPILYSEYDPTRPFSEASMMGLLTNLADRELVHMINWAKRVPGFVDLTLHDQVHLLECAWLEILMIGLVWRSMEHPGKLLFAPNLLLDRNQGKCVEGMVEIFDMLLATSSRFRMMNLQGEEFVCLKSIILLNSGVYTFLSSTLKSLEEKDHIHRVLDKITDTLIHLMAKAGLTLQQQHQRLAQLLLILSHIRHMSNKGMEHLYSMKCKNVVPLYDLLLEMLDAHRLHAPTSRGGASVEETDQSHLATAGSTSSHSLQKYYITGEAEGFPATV
In short: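 After 24 h of compound treatment, RNA from HepG2 cells bearing transfected GAL4-UAS reporter constructs is converted to cDNA, amplified and fluorescently labelled. Capillary electrophoresis resolves the ERa-linked reporter; DMSO serves as negative control.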

## CCCCN(CCCC)N=O
[1]
  outcome: inactive
[2]
  outcome: inactive
[3]
  outcome: inactive
[4]
  outcome: inactive
[5]
  outcome: inactive
[6]
  outcome: inactive
[7]
  outcome: inactive
[8]
  outcome: inactive

## FC(F)(F)C(F)(C(F)(F)F)C(F)(F)C(F)(F)CC1CO1 (stereo unspecified)
[1]
  outcome: inactive
[2]
  outcome: inactive
[3]
  outcome: inactive
[9]
  outcome: inactive
[4]
  outcome: inactive
[10]
  outcome: inactive
[6]
  outcome: inactive
[7]
  outcome: inactive
[11]
  outcome: inactive
[8]
  outcome: inactive
[12]
  outcome: inactive

## O=[N+]([O-])c1ccc(Cl)c(Cl)c1
[1]
  outcome: inactive
[2]
  outcome: inactive
[3]
  outcome: inactive
[9]
  outcome: inactive
[13]
  outcome: inactive
[4]
  outcome: inactive
[14]
  outcome: inactive
[15]
  outcome: inactive
[7]
  outcome: inactive
[8]
  outcome: inactive

## CN(C)C(=O)Cl
[1]
  outcome: inactive
[2]
  outcome: inactive
[3]
  outcome: inactive
[9]
  outcome: inactive
[13]
  outcome: inactive
[4]
  outcome: inactive
[15]
  outcome: inactive
[6]
  outcome: inactive
[8]
  outcome: inactive
[12]
  outcome: inactive

## COP(=O)(CCC(=O)NCO)OC
[1]
  outcome: inactive
[2]
  outcome: inactive
[3]
  outcome: inactive
[9]
  outcome: inactive
[13]
  outcome: inactive
[4]
  outcome: inactive
[10]
  outcome: inactive
[15]
  outcome: inactive
[6]
  outcome: inactive
[7]
  outcome: inactive
[11]
  outcome: inactive
[8]
  outcome: inactive
[16]
  outcome: inactive

## NNC(N)=S
[1]
  outcome: inactive
[2]
  outcome: inactive
[3]
  outcome: inactive
[9]
  outcome: inactive
[4]
  outcome: inactive
[14]
  outcome: inactive
[5]
  outcome: inactive
[6]
  outcome: inactive
[7]
  outcome: inactive
[8]
  outcome: inactive

## CSC(C)(C)C=NO
[1]
  outcome: inactive
[2]
  outcome: inactive
[3]
  outcome: inactive
[9]
  outcome: inactive
[17]
  outcome: inactive
[4]
  outcome: inactive
[8]
  outcome: inactive
[16]
  outcome: inactive

## O=S1(=O)OCC2C(CO1)C1(Cl)C(Cl)=C(Cl)C2(Cl)C1(Cl)Cl (stereo unspecified)
[1]
  AC50: 11.6 µM (active)
[2]
  outcome: inactive
[3]
  outcome: inactive
[17]
  outcome: inactive
[18]
  outcome: inactive
[4]
  AC50: 167 µM (active)
[6]
  outcome: inactive
[7]
  outcome: inactive
[8]
  outcome: inactive
[12]
  outcome: inactive

## O=P(OCC(Br)CBr)(OCC(Br)CBr)OCC(Br)CBr (stereo unspecified)
[1]
  outcome: inactive
[2]
  outcome: inactive
[3]
  outcome: inactive
[4]
  AC50: 8.88 µM (active)
[10]
  outcome: inactive
[8]
  outcome: inactive

## O=[N+]([O-])c1ccccc1
[1]
  outcome: inactive
[2]
  outcome: inactive
[3]
  outcome: inactive
[18]
  AC50: 19.8 µM (active)
[4]
  outcome: inactive
[8]
  outcome: inactive

## CCN(CC)c1ccccc1
[1]
  outcome: inactive
[2]
  outcome: inactive
[3]
  outcome: inactive
[9]
  outcome: inactive
[4]
  outcome: inactive
[10]
  outcome: inactive
[14]
  outcome: inactive
[16]
  outcome: inactive

## Cc1cc(C)c(C(=O)P(=O)(c2ccccc2)c2ccccc2)c(C)c1
[1]
  outcome: inactive
[2]
  outcome: inactive
[3]
  outcome: inactive
[9]
  AC50: 0.54 µM (active)
[18]
  AC50: 25.5 µM (active)
[4]
  AC50: 53.4 µM (active)
[6]
  outcome: inactive
[7]
  outcome: inactive
[8]
  AC50: 173 µM (active)

## O=C(O)C(Cl)Cl
[3]
  outcome: inactive

## C=C(C)C(=O)OCC1CO1 (stereo unspecified)
[11]
  outcome: inactive
